Experimental data published in PubChem BioAssay.
“And” between values parts separate entries of the source, which are not always exact repeats. Identical values can stand only once. Results filed as inconclusive are left out. The source made the active and inactive calls. Unless noted, no stated cut-off is given here; in the data, active means inhibition above about 80%; inactive means the rest.

What was measured:
[1] = inhibitors of Cryptococcus chitosan production, flow cytometry, Cibacron Brilliant Red staining (AID 1347148; call rule not given here;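 further: compound exposure lasted three days at 37 degrees C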); conditions: Cryptococcus neoformans chitosan, stronger effect = lower value; at 10 µM unless noted
[2] = kinase inhibitors against Plasmodium liver-stage infection, cell-based, known kinase inhibitor set, luminescence, hepatoma host viability (AID 624392; call rule not given here;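 further: infected cells incubated roughly two days before readout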); conditions: Plasmodium liver stage in hepatoma cells, luciferase luminescence, concentration not given here; liver cell % of control: measured here: host liver cell viability; parasite % of control: stronger effect = lower value
[3] = biological target: Mitogen-activated protein kinase 7 (Homo sapiens) (UniProt Q13164); experiment: ERK5 transactivation activators in reporter cells, primary screen, cell-based, HTS (AID 1508626;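 active means luciferase signal above three times the same-plate solvent-only control wells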;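 further: luciferase driven by Gal4-ERK5 fusion binding five Gal4 sites before minimal TATA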); conditions: HeLa Gal4-ERK5 transactivation, 18 h, at 5 µM, stronger effect = higher value
Mitogen-activated protein kinase 7 (Homo sapiens), sequence (Q13164 whole entry, looked up, the tested form may be a part): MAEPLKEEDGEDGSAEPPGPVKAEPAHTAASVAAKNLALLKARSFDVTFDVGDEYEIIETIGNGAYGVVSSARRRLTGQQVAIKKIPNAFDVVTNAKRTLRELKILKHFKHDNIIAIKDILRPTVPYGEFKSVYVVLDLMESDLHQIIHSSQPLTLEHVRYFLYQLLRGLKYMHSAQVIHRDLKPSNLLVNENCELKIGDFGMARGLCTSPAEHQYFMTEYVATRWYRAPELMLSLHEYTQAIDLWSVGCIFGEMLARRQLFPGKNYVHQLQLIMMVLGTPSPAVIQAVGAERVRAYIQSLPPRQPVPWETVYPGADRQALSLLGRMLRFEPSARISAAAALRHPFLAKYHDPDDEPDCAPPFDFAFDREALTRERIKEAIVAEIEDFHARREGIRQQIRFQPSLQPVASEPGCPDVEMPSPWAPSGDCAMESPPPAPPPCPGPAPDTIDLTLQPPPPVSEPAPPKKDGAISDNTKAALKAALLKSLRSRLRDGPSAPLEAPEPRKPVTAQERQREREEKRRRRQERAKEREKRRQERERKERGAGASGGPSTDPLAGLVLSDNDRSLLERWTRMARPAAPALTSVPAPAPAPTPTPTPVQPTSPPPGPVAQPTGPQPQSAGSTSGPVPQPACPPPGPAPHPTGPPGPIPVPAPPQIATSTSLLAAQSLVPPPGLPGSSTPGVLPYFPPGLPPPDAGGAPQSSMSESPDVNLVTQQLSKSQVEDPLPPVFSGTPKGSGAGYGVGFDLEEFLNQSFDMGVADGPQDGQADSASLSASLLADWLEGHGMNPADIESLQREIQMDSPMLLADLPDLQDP

[4] = biological target: ATP-dependent translocase ABCB1 (Homo sapiens) (UniProt P08183); experiment: MDR1 (ABCB1) efflux transporter inhibition, cell-based (AID 377; in the data active means fluorescence slope change above about 50%); conditions: MDR1-expressing cells, fluorescent substrate accumulation slope; stronger effect = higher value; concentration not given here
ATP-dependent translocase ABCB1 (Homo sapiens), sequence (P08183 whole entry, looked up): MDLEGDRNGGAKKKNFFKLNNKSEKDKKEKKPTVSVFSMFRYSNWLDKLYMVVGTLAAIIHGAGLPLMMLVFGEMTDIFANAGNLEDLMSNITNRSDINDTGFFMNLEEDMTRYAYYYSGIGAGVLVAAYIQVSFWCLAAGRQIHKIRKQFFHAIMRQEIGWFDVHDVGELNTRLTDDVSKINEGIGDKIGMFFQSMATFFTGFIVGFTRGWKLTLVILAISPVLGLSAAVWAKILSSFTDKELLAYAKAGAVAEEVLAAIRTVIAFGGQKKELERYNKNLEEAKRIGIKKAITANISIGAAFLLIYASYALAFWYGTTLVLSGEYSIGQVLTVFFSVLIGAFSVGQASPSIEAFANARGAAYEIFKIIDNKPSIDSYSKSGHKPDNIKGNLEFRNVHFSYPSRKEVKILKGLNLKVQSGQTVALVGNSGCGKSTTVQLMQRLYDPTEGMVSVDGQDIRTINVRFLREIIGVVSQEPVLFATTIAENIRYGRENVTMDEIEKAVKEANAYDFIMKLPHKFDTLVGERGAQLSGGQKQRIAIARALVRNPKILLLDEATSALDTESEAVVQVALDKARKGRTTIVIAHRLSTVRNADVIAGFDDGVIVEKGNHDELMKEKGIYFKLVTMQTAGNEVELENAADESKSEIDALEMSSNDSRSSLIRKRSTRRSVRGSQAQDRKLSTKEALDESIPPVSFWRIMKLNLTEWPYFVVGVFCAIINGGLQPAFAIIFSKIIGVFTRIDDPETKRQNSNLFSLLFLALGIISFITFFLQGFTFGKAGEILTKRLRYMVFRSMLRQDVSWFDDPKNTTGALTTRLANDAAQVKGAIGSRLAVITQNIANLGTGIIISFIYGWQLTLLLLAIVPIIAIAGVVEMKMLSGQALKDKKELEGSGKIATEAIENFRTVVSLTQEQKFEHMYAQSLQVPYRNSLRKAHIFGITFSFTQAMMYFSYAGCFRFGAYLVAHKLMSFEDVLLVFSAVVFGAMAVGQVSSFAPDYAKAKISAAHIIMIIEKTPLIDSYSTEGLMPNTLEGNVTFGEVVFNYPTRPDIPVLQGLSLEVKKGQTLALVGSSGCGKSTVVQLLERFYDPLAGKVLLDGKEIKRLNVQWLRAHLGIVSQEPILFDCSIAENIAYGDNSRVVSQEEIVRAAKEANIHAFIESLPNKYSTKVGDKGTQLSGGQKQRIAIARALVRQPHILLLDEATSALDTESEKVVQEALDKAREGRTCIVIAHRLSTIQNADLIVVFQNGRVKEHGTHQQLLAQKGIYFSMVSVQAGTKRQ

[5] = UWB1.289 ovarian carcinoma cell growth inhibition, synergistic combos for chromothripsis tumors, BGB or cisplatin combos (AID 1671456); conditions: UWB1.289 ovarian carcinoma cells, stronger effect = higher value;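 further: cells exposed to compound for four days; 0% = vehicle DMSO and 100% = killing by high DMSO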
[6] = LFS_MB_2R medulloblastoma cell growth inhibition, synergistic combos for chromothripsis tumors, cisplatin combos (AID 1671457); conditions: LFS_MB_2R medulloblastoma cells, stronger effect = higher value;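 further: cells exposed to compound for four days before readout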
[7] = UWB1.289_BRCA1 ovarian cancer growth, cell-based, BGB or cisplatin combinations (AID 1671459); conditions: UWB1.289 BRCA1 ovarian carcinoma, drug combinations, stronger effect = higher value
[8] = human astrocyte viability loss, single and combined drugs, cytotoxicity control for chromothriptic childhood tumor combination screen, cell-based, BGB or cisplatin IC20 combos (AID 1671460); conditions: Human astrocytes, drug combinations, stronger effect = higher value;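 further: cells exposed to compounds for 96 hours before viability readout; 0% = vehicle and 100% = killing control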
[9] = measured here: inhibition with BGB combination, at 0.05 µM
[10] = measured here: inhibition with cisplatin combination, at 0.05 µM
[11] = measured here: combination with cisplatin, at 0.5 µM
[12] = measured here: combination with cisplatin, at 5 µM
[13] = BGB combination, concentration series, at 5 µM
[14] = cisplatin combination, concentration series, at 5 µM
[15] = measured here: combo with BGB IC20, at 0.5 µM
[16] = measured here: combo with cisplatin IC20, at 0.5 µM

## N=C(N)c1ccc2cc(OC(=O)c3ccc(N=C(N)N)cc3)ccc2c1
[1]
  fold fluorescence: 12.2 [at 143.9 µM] (inactive)

## C=CC(=O)Nc1cc2c(Nc3ccc(F)c(Cl)c3)ncnc2cc1OCCCN1CCOCC1
[2]
  liver cell % of control: 85.5% and 77.3% and 90.4%
  parasite % of control: 36.7% (inactive) and 39.4% (inactive) and 33.2% (inactive)

## Cc1ccc(Nc2nccc(N(C)c3ccc4c(C)n(C)nc4c3)n2)cc1S(N)(=O)=O
[2]
  liver cell % of control: 87.8% and 92.8% and 108%
  parasite % of control: 30.2% (inactive) and 10.9% (inactive) and 16.3% (inactive)

## NC(=O)c1ncn([C@@H]2O[C@H](CO)[C@@H](O)[C@H]2O)c1N
[3]
  luciferase signal: 16 AU (inactive)

## Clc1ccc(C(Cn2ccnc2)OCc2c(Cl)cccc2Cl)c(Cl)c1 (stereo not drawn)
[4]
  fluorescence slope change: 107% (active)

## O=c1[nH]c(=O)n([C@H]2C[C@H](O)[C@@H](CO)O2)cc1C(F)(F)F
[3]
  luciferase signal: 36 AU (inactive)
[5]; at 0.5 µM
  inhibition: -11.1% (inactive)
[5]; [9]
  inhibition: -14.4%
[5]; [10]
  inhibition: -6.35%
[6]; at 0.5 µM
  inhibition: -13.5% (inactive)
[6]; [11]
  inhibition: -15.3%
[6]; [12]
  inhibition: -85.8%
[7]; [13]
  inhibition: 3.66%
[7]; at 0.5 µM
  inhibition: -12.4% (inactive)
[7]; [14]
  inhibition: 9.54%
[8]; at 0.5 µM
  inhibition: -1.16% (inactive)
[8]; [15]
  inhibition: 5.49%
[8]; [16]
  inhibition: -19.9%

## CCOC(=O)Nc1ccc(NCc2ccc(F)cc2)nc1N
[5]; at 0.5 µM
  inhibition: 4.04% (inactive)
[5]; [9]
  inhibition: -16.5%
[5]; [10]
  inhibition: -2.73%
[6]; at 0.5 µM
  inhibition: -26.1% (inactive)
[6]; [11]
  inhibition: -30.1%
[6]; [12]
  inhibition: -38%
[7]; [13]
  inhibition: -6.96%
[7]; at 0.5 µM
  inhibition: -1.39% (inactive)
[7]; [14]
  inhibition: 8.03%
[8]; at 0.5 µM
  inhibition: 3.76% (inactive)
[8]; [15]
  inhibition: 6.16%
[8]; [16]
  inhibition: 13.9%

## C#Cc1cccc(Nc2ncnc3cc(OCCOC)c(OCCOC)cc23)c1
[2]
  liver cell % of control: 94.7% and 95% and 97.1%
  parasite % of control: 281% (inactive) and 87% (inactive) and 63.1% (inactive)

## C[C@@H]1C[C@H]2[C@@H]3CCC4=CC(=O)C=C[C@]4(C)[C@@]3(Cl)[C@@H](O)C[C@]2(C)[C@@]1(OC(=O)c1ccco1)C(=O)CCl
[4]
  fluorescence slope change: 21.4% (inactive)

## CC1=C(C)C(=O)C(CCCCC#CCCCC#CCO)=C(C)C1=O
[1]
  fold fluorescence: 9.55 [at 153.2 µM] (inactive)

## CCCCCCCCCCCCCCC[C@H](O)[C@@H](N)CO
[1]
  fold fluorescence: 7.01 (inactive)

## C(=C\c1ccccc1)/CN1CCN(C(c2ccccc2)c2ccccc2)CC1
[4]
  fluorescence slope change: 102% (active)

## OCCN1CCN(CC/C=C2/c3ccccc3Sc3ccc(C(F)(F)F)cc32)CC1
[4]
  fluorescence slope change: 77.6% (active)

## O=c1[nH]c(=O)n([C@H]2C[C@H](O)[C@@H](CO)O2)cc1Br
[5]; at 0.5 µM
  inhibition: 3.4% (inactive)
[5]; [9]
  inhibition: -18.3%
[5]; [10]
  inhibition: -5.15%
[6]; at 0.5 µM
  inhibition: -21.2% (inactive)
[6]; [11]
  inhibition: -22.2%
[6]; [12]
  inhibition: -17.4%
[7]; [13]
  inhibition: 35.6%
[7]; at 0.5 µM
  inhibition: 9.43% (inactive)
[7]; [14]
  inhibition: 29%
[8]; at 0.5 µM
  inhibition: 11% (inactive)
[8]; [15]
  inhibition: 6.3%
[8]; [16]
  inhibition: 12.5%

## C[C@H](NCCc1ccc(O)cc1)[C@H](O)c1ccc(O)cc1
[4]
  fluorescence slope change: 27.4% (inactive)
[3]
  luciferase signal: 96 AU (inactive)
